Reference: ChEMBL document CHEMBL1157539, “Thousands of chemical starting points for antimalarial lead identification” (Nature, 2010)

What was measured:
Type in all cases: functional
[1] = tested on: Plasmodium falciparum; test: GSK_TCMDC: Inhibition of Plasmodium falciparum 3D7 in whole red blood cells, using parasite LDH activity as an index of growth. Test compounds present at 2uM
[2] = tested on: Plasmodium falciparum; test: GSK_TCMDC: Inhibition of Plasmodium falciparum Dd2 in whole red blood cells, using parasite LDH activity as an index of growth. Test compounds present at 2uM
[3] = tested on: HepG2; test: GSK_TCMDC: Percent inhibition of human HepG2 cell line. Test compounds present at 10uM.

Question: Which Inhibition [1] does the source give for COc1cc(Cc2cnc(N)nc2N)cc(OCCCOc2ccccc2)c1OC here?
Answer: 94%

Question: What about the Inhibition [2] of the same compound?
Answer: 2%

Question: And the Inhibition [3]?
Answer: 7%

Question: Which Inhibition [1] does the source give for Oc1cccc(-c2nc(-c3cccc(I)c3)c(-c3ccc(-c4nc(-c5cccc(O)c5)[nH]c4-c4cccc(I)c4)cc3)[nH]2)c1 here?
Answer: 96%

Question: And the Inhibition [2]?
Answer: 66%

Question: And the Inhibition [3]?
Answer: 0%

Question: For COc1cc(C(=O)N2N=C(c3c(-c4ccccc4)c4cc(Br)ccc4[nH]c3=O)CC2c2cccc([N+](=O)[O-])c2)cc(OC)c1OC (stereo not drawn), which Inhibition [1] is on record?
Answer: 93%

Question: What about the Inhibition [2] of the same compound?
Answer: 95%

Question: What about the Inhibition [3] of the same compound?
Answer: 1%

Question: Clc1ccc(Nc2nc(-c3ccccn3)cs2)nc1 was tested. Which Inhibition [1] did it give?
Answer: 95%

Question: And the Inhibition [2]?
Answer: 90%

Question: And the Inhibition [3]?
Answer: 36%

Question: For CC(=O)Nc1ccc(OCCN(CC(C)C)c2ccc(C(F)(F)F)c(C#N)c2)c(Cl)c1, which Inhibition [1] is on record?
Answer: 96%

Question: And the Inhibition [2]?
Answer: 95%

Question: And the Inhibition [3]?
Answer: 13%

Question: What does the source list for O=C(Nc1ccc([N+](=O)[O-])cc1)Nc1nc2ccc(Cl)cc2s1?
Answer: Inhibition [1]: 92%; Inhibition [2]: 33%; Inhibition [3]: 63%

Question: Which results are given for COCCn1c(-c2cccc(Cl)c2)nn(-c2ccc([N+](=O)[O-])cc2C#N)c1=S?
Answer: Inhibition [1]: 100%; Inhibition [2]: 100%; Inhibition [3]: 7%

Question: Cc1nn(-c2ccc(Cl)cc2)c2[nH]c(CN3CCN(c4cccc(Cl)c4)CC3)cc(=O)c12 was tested. Which Inhibition [1] did it give?
Answer: 98%

Question: What about the Inhibition [2] of the same compound?
Answer: 98%

Question: And the Inhibition [3]?
Answer: 0%

Question: O=C(N[C@@H](Cc1ccccc1)C(=O)NC1CCCc2ccccc21)c1ccc(O)c(-c2ccc(Cl)c(Cl)c2)c1 (stereo partly drawn) was tested. Which Inhibition [1] did it give?
Answer: 97%

Question: And the Inhibition [2]?
Answer: 99%

Question: And the Inhibition [3]?
Answer: 0%

Question: For O=C(CCc1c[nH]cn1)Nc1ccc(-c2ccc(-c3nc4ccccc4[nH]3)cc2)cc1, which Inhibition [1] is on record?
Answer: 98%

Question: What about the Inhibition [2] of the same compound?
Answer: 70%

Question: And the Inhibition [3]?
Answer: 46%

Question: CC1CN(c2nc(NCCc3ccc(O)cc3)nc(NCc3ccccc3-c3ccc(C(F)(F)F)cc3)n2)CC(C)N1 (stereo not drawn) was tested. Which Inhibition [1] did it give?
Answer: 100%

Question: What about the Inhibition [2] of the same compound?
Answer: 68%

Question: What about the Inhibition [3] of the same compound?
Answer: 24%

Question: Which results are given for O=C(Nc1ccc(-c2nc3ccccc3[nH]2)cc1)C1CCCN(C2CCC2)C1 (stereo not drawn)?
Answer: Inhibition [1]: 90%; Inhibition [2]: 5%; Inhibition [3]: 0%

Question: For COc1ccc(C(c2ccc(N(C)C)cc2)c2ccc(N(C)C)cc2)cc1, which Inhibition [1] is on record?
Answer: 100%

Question: What about the Inhibition [2] of the same compound?
Answer: 99%

Question: And the Inhibition [3]?
Answer: 72%

Question: For CCCCCCCCCCN1C(=O)C2C(CCCCNC(C)=O)NC3(C(=O)N(Cc4ccc(C(C)(C)C)cc4)c4ccccc43)C2C1=O (stereo not drawn), which Inhibition [1] is on record?
Answer: 86%

Question: What about the Inhibition [2] of the same compound?
Answer: 65%

Question: What about the Inhibition [3] of the same compound?
Answer: 3%

Question: What does the source list for O=S(=O)(c1cc(Cl)ccc1Cl)N1CCCCC(c2ccc(C(F)(F)F)cc2)=N1?
Answer: Inhibition [1]: 87%; Inhibition [2]: 68%; Inhibition [3]: 15%

Question: What does the source list for CC(=O)Nc1cccc(C(=O)Nc2cccc(-c3ccc(-c4nc5cc(F)ccc5[nH]4)cc3)c2)c1?
Answer: Inhibition [1]: 95%; Inhibition [2]: 9%; Inhibition [3]: 60%

Question: With CC1CN(Cc2ccc(-c3cccc(-c4nc5cc(F)ccc5[nH]4)c3)cc2)CC(C)O1.O=C(O)C(F)(F)F (stereo not drawn) as the compound, how does the Inhibition [1] read?
Answer: 93%

Question: What about the Inhibition [2] of the same compound?
Answer: 20%

Question: What about the Inhibition [3] of the same compound?
Answer: 28%

Question: How did the Inhibition [1] turn out when CN(C)CCNC(=O)c1cccc(-c2cnc3ccc(NCc4ccc(Cl)c(Cl)c4)nn23)c1 was run?
Answer: 100%

Question: What about the Inhibition [2] of the same compound?
Answer: 53%

Question: What about the Inhibition [3] of the same compound?
Answer: 31%

Question: What does the source list for CN(Cc1ccccc1)C(=O)CCNS(=O)(=O)c1cc(Br)cnc1N?
Answer: Inhibition [1]: 91%; Inhibition [2]: 61%; Inhibition [3]: 0%

Question: CC1(C)CC(=O)c2c(O)cc(OCc3ccncc3)cc2O1.Cl was tested. Which Inhibition [1] did it give?
Answer: 92%

Question: And the Inhibition [2]?
Answer: 47%

Question: What about the Inhibition [3] of the same compound?
Answer: 80%

Question: How did the Inhibition [1] turn out when Cc1c(CN2CCCCC2)cccc1OCCCNc1nc(NCCc2ccc(O)cc2)nc(N2CCNCC2)n1.O=C(O)C(F)(F)F was run?
Answer: 100%

Question: And the Inhibition [2]?
Answer: 23%

Question: What about the Inhibition [3] of the same compound?
Answer: 26%

Question: How did the Inhibition [1] turn out when COc1cc(C(=O)NC2CCN(Cc3ccccc3)CC2)ccc1-c1nc2c(Cl)cc(C(F)(F)F)cc2[nH]1 was run?
Answer: 100%

Question: And the Inhibition [2]?
Answer: 56%

Question: What about the Inhibition [3] of the same compound?
Answer: 7%

Question: COc1ccc(C2CC(=O)C3=C(C2)NC(C)=C(C(=O)OC(C)C)C3c2c(F)cccc2Cl)cc1OC (stereo not drawn) was tested. Which Inhibition [1] did it give?
Answer: 93%

Question: What about the Inhibition [2] of the same compound?
Answer: 81%

Question: What about the Inhibition [3] of the same compound?
Answer: 0%

Question: Which results are given for CCN(CC)CCCCNc1cc(-c2[nH]c(C(C)(C)C)nc2-c2ccc3cc(OC)ccc3c2)ccn1.O=C(O)C(F)(F)F?
Answer: Inhibition [1]: 85%; Inhibition [2]: 76%; Inhibition [3]: 23%

Question: With Cc1cccc(-n2c(Nc3ccc(C)c(Cl)c3)nc3ccc(S(=O)(=O)NC(C)C(C)C)cc32)c1 (stereo not drawn) as the compound, how does the Inhibition [1] read?
Answer: 97%

Question: And the Inhibition [2]?
Answer: 97%

Question: And the Inhibition [3]?
Answer: 0%

Question: How did the Inhibition [1] turn out when Cc1[nH]c(C)c(-c2ccc(OCCOc3ccc(C(F)(F)F)cn3)cc2)c(=O)c1Br was run?
Answer: 97%

Question: What about the Inhibition [2] of the same compound?
Answer: 97%

Question: And the Inhibition [3]?
Answer: 25%

Question: Which Inhibition [1] does the source give for CNC(=O)c1ccccc1Nc1nc(Nc2ccc(C(=O)O)cc2)ncc1Cl.Cl here?
Answer: 92%

Question: What about the Inhibition [2] of the same compound?
Answer: 92%

Question: What about the Inhibition [3] of the same compound?
Answer: 60%

Question: Which results are given for Br.CCCCCCCCc1c(C)nc(C)c(Br)c1O?
Answer: Inhibition [1]: 96%; Inhibition [2]: 92%; Inhibition [3]: 0%

Question: What does the source list for Cc1cc(O)c2c(c1)OC(C)(C)C=C2C1=CCN(Cc2ccccc2)CC1?
Answer: Inhibition [1]: 96%; Inhibition [2]: 1%; Inhibition [3]: 0%

Question: How did the Inhibition [1] turn out when CC(CN(C)C)C(=O)Nc1cccc(-c2ccc(-c3nc4ccccc4[nH]3)s2)c1 (stereo not drawn) was run?
Answer: 100%

Question: What about the Inhibition [2] of the same compound?
Answer: 47%

Question: What about the Inhibition [3] of the same compound?
Answer: 13%

Question: Which results are given for C=CCc1cc(Br)ccc1OCCCOc1c(C)nc(N)nc1N.Cl?
Answer: Inhibition [1]: 94%; Inhibition [2]: 96%; Inhibition [3]: 56%
